Cycloheximide cs: Cycloheximide Counterscreen for Small Molecule Inhibitors of Shiga Toxin; cell reporter, cycloheximide protein synthesis inhibition counterscreen; max response, %; 12% of 300,000 active; AID 2314, 2010; in the data active = max response mostly above about 13%, no sharp cut-off; inactive = mostly below about 14%; also: read at 38.3 µM for the half of the compounds with a filed dose; 0% is about no effect
AmpC detergent: qHTS Inhibitors of AmpC Beta-Lactamase (assay with detergent); AID 485294, 2010; Potency, µM (series often up to 114 µM), for the others: at the highest dose activity change, negative = inhibition, most hits filed as inhibitors; AmpC hydrolysis of nitrocefin, absorbance 480 nm, 0.01% Triton; 0.041% of 370,000 active;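 also: potency is read from the fitted curve at half-maximal effect; 0% = no-compound wells and -100% = no-enzyme wells; nearly all actives have a fitted effect of over 25% in size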
Target sequence (P00811 whole entry, looked up): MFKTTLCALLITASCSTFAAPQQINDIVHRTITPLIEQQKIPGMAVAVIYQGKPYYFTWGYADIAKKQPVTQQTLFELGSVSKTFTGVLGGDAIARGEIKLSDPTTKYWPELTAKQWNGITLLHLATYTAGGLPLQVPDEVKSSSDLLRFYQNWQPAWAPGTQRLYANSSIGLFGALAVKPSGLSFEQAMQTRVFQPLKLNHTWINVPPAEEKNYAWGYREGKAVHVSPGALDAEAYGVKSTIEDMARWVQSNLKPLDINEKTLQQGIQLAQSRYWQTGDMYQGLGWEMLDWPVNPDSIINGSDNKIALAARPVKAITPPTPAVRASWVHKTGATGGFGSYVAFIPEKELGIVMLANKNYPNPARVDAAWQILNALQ
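20 mM phosphate pH 7.0 + 0.01% (detergent screen) or 0.0001% Triton X-100; 5.3 nM AmpC reagent; cpd preinc 15 min RT; nitrocefin (800 uM stock) to start; A480 q20 s × 4 min; Activity was normalised to no-enzyme and no-compound control wells.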
AmpC no deterg: qHTS Inhibitors of AmpC Beta-Lactamase (assay without detergent); P00811; AmpC nitrocefin hydrolysis, absorbance 480 nm, 0.0001% Triton; Potency, µM (top dose mostly 57.1 µM), inactives show at the highest dose activity change, negative = inhibition, hits mostly inhibitors; 0.52% of 330,000 active;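 also: potency is read from the fitted curve at half-maximal effect; plate controls were no compound for no effect and no enzyme for full effect; nearly all actives have a fitted effect of over 20% in size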
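AmpC (5.3 nM in the dispensed reagent) in 20 mM phosphate pH 7.0 with 0.01% (detergent screen) or 0.0001% Triton X-100 was preincubated with compounds for 15 min at room temperature. Nitrocefin was then added from an 800 uM solution, and hydrolysis was followed at 480 nm.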
AMA1-RON2 inh: qHTS for Inhibitors of AMA1-RON; Towards Development of Antimalarial Drug Lead: Primary Screen; Potency, µM (doses to about 58.2 µM), for the others: at the top dose activity change, negative = inhibition, hits mostly inhibitors; AID 720542, 2013; 0.2% of 360,000 active; AlphaScreen AMA1-biotinylated RON2 peptide binding;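 also: potency is read from the fitted curve at half-maximal effect; 0% = vehicle wells and -100% = peptide control; nearly all actives have a fitted effect of over 45% in size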
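AMA1 (3D7) with his tag at 25 nM final met compounds first, then biotinylated RON2 peptide at 25 nM; detection used donor plus acceptor beads, 10 µg/mL apiece, read by AlphaScreen after 30 min at room temperature.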
Shiga toxin inh: A qHTS for Small Molecule Inhibitors of Shiga Toxin; Vero cells, Shiga toxin protein synthesis inhibition reporter; inhibition, % at 38.7 µM; 9.2% of 290,000 active; AID 2315, 2010; in the data active = inhibition mostly above about 28%, no sharp cut-off; inactive = mostly below about 43%; also: 0% is about no effect
SARS PLpro yeast: qHTS of Yeast-based Assay for SARS-CoV PLP. S. cerevisiae expressing SARS-CoV PLpro, growth rescue. 0.19% of 330,000 active. AID 485353, 2010. Potency, µM (titrated, usually from 32.9 µM), inactives show at the highest dose activity, positive = growth rescue, most hits filed as activators; calls by dose curve; also: potency is read from the fitted curve at half-maximal effect; 0% is about no effect; nearly all actives have a fitted effect of over 55% in size
* marks the source's active call; other numbers are inactive results; ? = inconclusive; · = no result shown; [ ] = another dose, or the depositor's remark. This excerpt belongs to a sample that is enriched for hits. Unless noted, calls follow the shape of the dose curve; as a rule, active = well fitted curve in the direction sought with a large enough effect; inconclusive = small, poorly fitted or top-dose-only effect, or another doubt; inactive = no such curve, though single readings can be large; an effect the other way counts as inactive or inconclusive.

SMILES	Cycloheximide cs	AmpC detergent	AmpC no deterg	AMA1-RON2 inh	Shiga toxin inh	SARS PLpro yeast
Cc1cc2cc(CCNC(=O)c3ccc(Br)o3)c(=O)[nH]c2cc1C	1.7	2.4%	-2.4%	-10.0%	-10.9	-4.8%
CCOC(=O)c1nc(C)n(-c2cc(Cl)ccc2Cl)n1	-2.2	?	-10.3%	1.0%	-19.3	-4.6%
CCOC(=O)c1ccc(NC(=O)CN2C(=O)CSCC2=O)cc1	10.1	-5.7%	-18.3%	-7.6%	-10.3	2.5%
S=c1[nH]nc(-c2ccccc2)c2ccccc12	-1.2	3.8%	-15.3%	40.7%	-7.1	0.1%
O=C(O)c1cccc(NC(=O)C2C3C=CC(C3)C2C(=O)OCC(F)(F)C(F)F)c1 (stereo not drawn)	-1.4	-0.6%	-0.1%	-1.3%	-2.4	0.8%
COc1cc(CNc2ccc(N3CCN(C(C)=O)CC3)cc2)ccc1OCc1ccccc1	23.3*	6.8%	209.2%	?	51.6*	-2.7%
CC(C)c1ccc(NC(=O)CSc2nnc(-c3ccccn3)n2C)cc1	6.8	2.3%	36.8%	0.1%	-10.7	0.6%
Cc1cc(C(=O)CN2C(=O)C3CC=CCC3C2=O)c(C)n1-c1ccccc1 (stereo not drawn)	57.8*	-13.8%	41.8%	-13.4%	111.4*	-2.3%
COc1ccc(-c2coc3cc(OC)ccc3c2=O)cc1	·	·	·	-5.4%	·	·
CCn1cc(/C=C(\NC(=O)c2cc(OC)c(OC)c(OC)c2)C(=O)NCCCN2CCOCC2)c2ccccc21	-4.1	-10.2%	176.2%	10.5%	-4.9	10.5%
Cc1c(C(=O)N2CCCC2)oc2ccc(Br)cc12	34.8*	?	27.3%	-11.0%	42.2*	-6.3%
O=c1c2cc(-c3ccccc3)sc2nc2n1CCC2	47.0*	-2.9%	9.2%	·	102.6*	-1.2%
O=C(NCCOc1cccc(Oc2ccccc2)c1)c1cc(-n2cnnc2)ccc1Cl	0.4	-13.7%	125.5%	3.9%	-7.3	?
O=C(NCc1ccc(Cl)cc1)C(=O)c1cn(CC(=O)N2CCOCC2)c2ccccc12	-2.6	-1.6%	131.4%	-3.5%	14.9	-2.1%
CCOc1ccccc1NC(=O)C(c1ccccc1)N1Cc2ccccc2C1=O (stereo not drawn)	·	18.0%	·	·	·	·
COC(=O)c1ccc(N2CCN(C)CC2)c(NC(=O)COc2ccccc2)c1	-2.3	1.1%	3.5%	1.1%	-7.6	2.1%
CN(C)S(=O)(=O)c1cccc(NC(=S)N/N=C/c2ccco2)c1	14.2*	-11.2%	-32.6%	94.3%	25.1	0.2%
O=C(O)CC(NCc1ccco1)C(=O)OCCCl (stereo not drawn)	-0.8	?	-7.2%	30.2%	-13.4	-1.5%
COc1ccc(NC(=O)C2CCCN(c3nccc(C)n3)C2)cc1 (stereo not drawn)	-1.6	2.9%	-16.2%	-9.0%	15.6	5.2%
CCOC(=O)C1=C(Nc2ccccc2)CSC1	·	·	·	-8.7%	·	·
Cc1cccn2c(=O)c(/C=C(\C#N)c3nc4ccccc4n3C)c(Oc3ccc(Br)cc3)nc12	·	19.3%	·	·	·	·
O=S(=O)(c1ccc(F)cc1)c1nc(-c2ccco2)oc1Nc1ccccc1	49.9*	-3.1%	-57.7%	-7.4%	113.7*	-0.6%
CN1CCN(C(=O)c2cc(-c3cccc(Cl)c3)on2)CC1	33.8*	-0.4%	-1.9%	-2.1%	41.5	7.4%
C/C(=N\NC(=O)c1ccccc1)c1ccc2c(c1)OCO2	51.4*	2.1%	-21.5%	6.6%	95.7*	1.8%
Cc1nnc(NC(=O)c2cccc(NC(=O)C(C)C)c2)s1	10.5	-0.3%	-16.2%	17.0%	49.1	3.6%
SMILES	Cycloheximide cs	AmpC detergent	AmpC no deterg	AMA1-RON2 inh	Shiga toxin inh	SARS PLpro yeast
O=C(N/N=C/c1cccnc1)c1cccc(Br)c1	16.9*	-10.5%	-18.0%	29.7%	34.1	?
CCc1ccc(NC(=O)CSc2nnc(C3CC3)n2CC2CCCO2)cc1 (stereo not drawn)	-4.4	-7.4%	102.1%	12.3%	-10.3	3.5%
Nc1nc(NC(=O)c2ccc(Cl)cc2)nn1-c1ccccc1	17.3*	-4.5%	-17.9%	29.1%	32.9	5.7%
C/C(=N\NC(=O)c1ccc2c(c1)OCO2)c1ccc(O)cc1	33.2*	3.3%	54.0%	107.8%	41.4*	-1.9%
CC(C)Oc1cc(O)c2c(=O)c(-c3ccc(O)cc3)coc2c1	30.3*	?	-25.4%	-5.0%	82.0*	-7.5%
COc1ccccc1CNC(=O)c1ccccc1SCC(=O)NCc1ccco1	·	0.0%	-21.1%	-6.1%	·	6.8%
COc1ccc(O)c(/C=N/NC(=S)Nc2cccnc2)c1	34.1*	-15.3%	-38.6%	-64.0%	90.7*	22.4%
O=c1ccc(-c2ccccc2)nn1Cc1ccccc1F	19.2	3.5%	2.8%	-0.3%	12.5	0.0%
CC(=O)N1/C(=C/c2ccc(N(C)C)cc2)C(=O)c2ccccc21	21.6*	-14.3%	-8.1%	28.2µM*	21.8	-32.2%
O=C(COC(=O)c1c(Cl)cccc1Cl)Nc1ccccc1Br	26.4*	-7.4%	-13.6%	6.7%	17.6	-23.9%
COC(=O)c1cccc(CSc2nc3ccccc3[nH]2)c1	39.2*	-4.1%	-34.2%	6.9%	92.5*	-24.6%
COc1ccc(N2C(=O)CC(Sc3nnnn3-c3ccc(F)cc3)C2=O)cc1 (stereo not drawn)	17.0	5.1%	-19.1%	1.9%	35.5	-6.0%
O=C(NC1CCCCCC1)C1CCCN(c2ncccn2)C1 (stereo not drawn)	24.3*	4.5%	-1.5%	-5.3%	37.7	5.0%
c1ccc(CN2CCN(C3=Nc4cccc5cccc3c45)CC2)cc1	17.9*	0.0%	50.9%	?	47.8	0.8%
Cc1nc2sc(-c3ccccc3)nn2c(=O)c1Br	56.2*	?	-9.5%	1.2%	94.3*	-8.4%
CC1(C)C2CCC(C2)C1(C)N=C1OC(CCl)CS1 (stereo not drawn)	0.4	-0.1%	19.9%	-13.8%	-11.7	1.3%
CCN(CC)CCCn1c2c(c(SCC(=O)Nc3ccc(F)c(F)c3)nc1=O)CCC2	·	-7.9%	5.5%	-11.7%	·	0.9%
CCC1=NN(C(=O)c2ccc(Cl)cc2)C(O)(c2ccccc2)C1 (stereo not drawn)	12.5	-0.4%	-5.0%	112.6%	16.6	1.1%
COc1ccc(NC(=O)Nc2nnc(CC(=O)NCc3ccccc3)s2)cc1	-1.4	0.9%	?	4.7%	2.6	0.7%
COc1ccc(NC(=O)Cc2ccccc2)cc1	30.1*	?	-16.1%	7.6%	38.3*	-8.3%
CCc1ccccc1NC(=O)C1CCCN(c2ncccn2)C1 (stereo not drawn)	-3.3	-8.5%	-11.7%	-5.3%	-3.4	-1.6%
